Only some compounds are listed: those with a hit (about 3.8% of all), similar ones and a draw of the others.
A549 viability: Nrf2 qHTS screen for inhibitors: counterscreen for cytotoxicity; A549 ARE-Fluc cells, CellTiter-Fluor viability, 18-24 h; Potency, µM (doses to about 46 µM), usual class: inhibitors; 0.16% of 390,000 active; AID 504648, 2011
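A549 ARE_Fluc cells in 5% FBS OPTI-MEM were exposed to compounds in concentration-response for 18-24 h at 37 deg C. Viability was read by CellTiter-Fluor fluorescence (Ex 405/Em 525) after 30 min, before the luciferase read.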
ATXN2 expr inh: Primary qHTS for Inhibitors of ATXN expression; 0.72% of 360,000 active; HEK-293 ATXN2-luciferase reporter, luminescence, 24 h; Potency, µM (titrated, usually from 57 µM), hits mostly inhibitors; note: nearly all actives have a fitted effect of over 55% in size
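qHTS (up to 57 uM final) was run with 24 h compound exposure of reporter cells at 37 °C. Each well was multiplexed: SteadyGlo luminescence measured ATXN2-luciferase expression after a fluorogenic Gly-Phe-AFC viability readout (25 uM final).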
Nrf2 inh: Nrf2 qHTS screen for inhibitors | A549 ARE-Fluc reporter, luciferase luminescence, 18-24 h | 2.1% of 360,000 active | Potency, µM (highest dose often 46 µM), actives largely listed as inhibitors; note: nearly all actives have a fitted effect of over 60% in size
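Concentration-response testing used A549 ARE_Fluc cells at 5000 cells/well. Following an 18-24 h compound incubation, viability was read by fluorescence (Ex 405/Em 525) and luciferase output by luminescence.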
TGFb inhibitor: qHTS for Inhibitors of TGF-b; HepG2 CAGA-GFP TGF-b/SMAD3 reporter, GFP fluorescence, 18 h; TGF-beta stimulated, 500 pg/mL final; Potency, µM (series often up to 46.1 µM), most hits filed as inhibitors; 1.2% of 410,000 active; note: nearly all actives have a fitted effect of over 65% in size
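First, reporter cells (HEPG2 CAGA-GFP) rested 2 h at 37 degrees C. Next, compounds were pinned in and TGF-beta added to 500 pg/mL final. After 18 h, GFP was imaged per cell and summed per well.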
HepG2 tox-1: qHTS for Inhibitors of TGF-b: Cytotox Counterscreen | HepG2 CAGA-GFP viability, ATP luminescence, 18 h | Potency, µM (highest dose often 46.1 µM), usual class: cytotoxic | 0.76% of 410,000 active | AID 588856, 2011
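CellTiter-Glo luminescence gave cytotoxicity after 18 hours at 37 degrees C. The cells were HepG2 CAGA-GFP in 1% FBS DMEM, stimulated with 500 pg/mL TGF-beta after compound addition. %Activity was normalised to no-cell wells (complete cell-killing) and DMSO (no toxicity), and curves were fitted and classified.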
ATXN viability: Viability Counterscreen for Primary qHTS for Inhibitors of ATXN expression; S2 cells (HEK-293 line with an ATXN2-luciferase reporter) viability, CellTiter-Fluor protease fluorescence, 24 h; Potency, µM (series often up to 56.7 µM), actives largely listed as cytotoxic; 0.49% of 400,000 active; note: nearly all actives have a fitted effect of over 40% in size
TGFb CAGA inh: qHTS for Inhibitors of TGF-b: Confirmation of Cherry Picks | shares compounds with TGFb inhibitor | HepG2 CAGA-GFP TGF-b reporter, GFP fluorescence, 18 h; cells stimulated with TGF-beta, 500 pg/mL | Potency, µM (doses to about 46.1 µM), hits mostly inhibitors | 63% of 1,600 active; note: nearly all actives have a fitted effect of over 65% in size
HepG2 tox-2: qHTS for Inhibitors of TGF-b: Cytotox Counterscreen for Cherry Picks | shares compounds with TGFb inhibitor | HepG2 CAGA-GFP viability, ATP luminescence, 18 h; cells stimulated with TGF-beta, 500 pg/mL | AID 720535, 2013 | 27% of 1,600 active | Potency, µM (highest dose often 46.1 µM), hits mostly inhibitors; note: nearly all actives have a fitted effect of over 70% in size
TGFb CCL64 inh: qHTS for Inhibitors of TGF-b: CCL64 Cells Orthogonal Assay for Cherry Picks | shares compounds with TGFb inhibitor | CCL64 CAGA-GFP reporter, TGF-b stimulated, GFP fluorescence, 18 h | Potency, µM (titrated, usually from 46.1 µM), hits mostly inhibitors | 41% of 1,600 active | AID 720536, 2013; note: nearly all actives have a fitted effect of over 65% in size
TGFb COP inh: qHTS for Inhibitors of TGF-b: Hit Validation in HepG2 Cells using COP promoter; shares compounds with TGFb inhibitor; HepG2 COP-GFP TGF-b reporter, GFP fluorescence, 18 h; cells stimulated by added recombinant TGF-beta; Potency, µM (highest dose often 46.1 µM), most hits filed as inhibitors; 3% of 1,600 active; AID 720537, 2013; note: nearly all actives have a fitted effect of over 70% in size
Of the large screens only hits and unclear results are named; the others gave an inactive call (follow-up assays come after a bar, where shown). Calls come from the whole dose curve; as a rule, active = well fitted curve in the direction sought with a large enough effect; inconclusive = small, poorly fitted or top-dose-only effect, or another doubt; inactive = no such curve, though single readings can be large; an effect the other way counts as inactive or inconclusive.

C=C1C2=C(C(=O)N1OC)[C@@H](O)[C@@](C)(O)[C@@H](CCCCC)O2	TGFb inhibitor 13µM, ATXN viability inconclusive (no result: A549 viability, Nrf2 inh) | TGFb CAGA inh inconclusive | HepG2 tox-2 inactive | TGFb CCL64 inh inactive | TGFb COP inh inactive
O=C(Nc1cccc(Cl)c1)c1cc(N=Nc2ccc([N+](=O)[O-])cc2Cl)ccc1O	A549 viability inconclusive, TGFb inhibitor inconclusive, ATXN viability inconclusive (no result: ATXN2 expr inh) | TGFb CAGA inh 4.6µM | HepG2 tox-2 5.2µM | TGFb CCL64 inh 2.3µM | TGFb COP inh inactive
CC1Cc2ccccc2N1C(=O)COC(=O)c1ccc([N+](=O)[O-])o1 (centres undefined)	TGFb inhibitor inconclusive, ATXN viability inconclusive
Cc1ccc(NCCCn2cnc3c(OCc4ccccc4)ncnc32)cc1C	ATXN2 expr inh inconclusive, TGFb inhibitor 18µM, ATXN viability inconclusive | TGFb CAGA inh 6.5µM | HepG2 tox-2 inconclusive | TGFb CCL64 inh inconclusive | TGFb COP inh inactive
Oc1ccc(C[C@H]2CNC(=S)N2CC2CCCN2C[C@H](Cc2ccc(O)cc2)N2C[C@H](Cc3ccccc3)N(CC3CCCCC3)C2=S)cc1 (some centres undefined)	ATXN2 expr inh inconclusive, Nrf2 inh inconclusive, TGFb inhibitor 7.9µM, ATXN viability inconclusive | TGFb CAGA inh 6.5µM | HepG2 tox-2 inconclusive | TGFb CCL64 inh inconclusive | TGFb COP inh inactive
CC(=O)N1c2ccc(S(=O)(=O)N3CCCC(C(=O)N4CCCC(C)C4)C3)cc2CC1C (centres undefined)	Nrf2 inh inconclusive
Oc1cccc(Nc2nc(-c3ccccc3Cl)nc3ccccc23)c1	ATXN viability inconclusive | TGFb CAGA inh inconclusive | HepG2 tox-2 inactive | TGFb CCL64 inh inconclusive | TGFb COP inh inactive
COc1ccc(C(=O)C(CN2CCOCC2)c2ccccc2)cc1F (centres undefined)	ATXN2 expr inh inconclusive, TGFb inhibitor 3.98µM, ATXN viability inconclusive | TGFb CAGA inh inconclusive | HepG2 tox-2 14.6µM | TGFb CCL64 inh 7.31µM | TGFb COP inh inactive
COc1ccc(-n2c(SCCNCCO)nc3sc4c(c3c2=O)CCCC4)cc1	ATXN2 expr inh inconclusive, Nrf2 inh inconclusive, TGFb inhibitor inconclusive, ATXN viability inconclusive
CNC(=S)N/N=C/c1cc(C)n(-c2ccc(Cl)c(Cl)c2)c1C	TGFb inhibitor 12.6µM | TGFb CAGA inh 20.6µM | HepG2 tox-2 inconclusive | TGFb CCL64 inh inconclusive | TGFb COP inh inactive
O=C(COc1ccc(S(=O)(=O)NC2CCCCC2)cc1Cl)NCC1CCCO1 (centres undefined)	none
Nc1ncnc2c1ncn2[C@@H]1O[C@H](C(=O)NCc2ccc(OC(F)(F)F)cc2)[C@@H](O)[C@H]1O	TGFb inhibitor inconclusive (no result: A549 viability, Nrf2 inh) | TGFb CAGA inh inconclusive | HepG2 tox-2 inactive | TGFb CCL64 inh inactive | TGFb COP inh inactive
CC(C)(C)OC(=O)N(CCc1ccccc1)Cc1cccc(OCc2cccc(NC(=O)C3CCCC3)c2)c1	none
O=C(COC(=O)C12CC3CC(CC(Br)(C3)C1)C2)Nc1c(F)cccc1F	none

Assay outcomes from PubChem.
